Measured values from the OligoGym collection.

Biological target: MOBKL1B
Test: pooled miR-30 sensor sort-seq; sequence = guide strand
Details: shRNA

Compared with TTTAATATTAGTACCATCTGCC, AAGAGTTTCATCATCAAGCTGA is higher in sensor-assay potency score (higher = more potent): 0.311 for the first, 0.471 for the second.

Going from TTCATCATCAAGCTGATCTTGA to TTTTAATATTAGTACCATCTGC, the sensor-assay potency score (higher = more potent) falls from 0.57 to -0.715.

Going from TAATTCTTGAAGAGGTGCCAGC to TAAAAGAATAAAACCAATCTGA, the sensor-assay potency score (higher = more potent) rises from -0.967 to -0.367.

First: AATATTAGTACCATCTGCCCAG
Second: TTGAATGTTTTAGAAGAGCGGC
The sensor-assay potency score (higher = more potent) of the first is higher: 0.0511 for the first, -0.634 for the second.

TTTTGGTGCAGAACATTTGATT showed a sensor-assay potency score (higher = more potent) of -0.935.

Biological target: MOCS3
Test: as above
Details: shRNA

Going from TTAAAGGGTCTAACTCTTGAGC to AACAAGTGTATCTTTGAGGTAT, the sensor-assay potency score (higher = more potent) rises from -0.607 to 0.286.

Compared with TTTCTGTGAGTCATTTCCCAGT, TTGCAAATCACATAAATGGGGA is higher in sensor-assay potency score (higher = more potent): -0.966 for the first, -0.379 for the second.

Going from TATTATGGCAATCCACATCTTT to TTAGAAAGCATTTTGACTGGGG, the sensor-assay potency score (higher = more potent) rises from -0.453 to 0.772.

Compared with TTGGTCACTGTCTCCGCTGGGG, TAGCGCAGAATCTCATCTCGGG is higher in sensor-assay potency score (higher = more potent): -0.474 for the first, -0.0421 for the second.

Going from TTTGCAAATCACATAAATGGGG to TCAAAGAGCAACAAGCTGCCAC, the sensor-assay potency score (higher = more potent) rises from -0.854 to -0.221.

Compared with TAGTCGGTGACAGAAACACGCT, TTGAGCTGCTGATAAGGACTGG is higher in sensor-assay potency score (higher = more potent): -0.908 for the first, -0.00969 for the second.

Biological target: MOGAT1
Test: as above
Details: shRNA

Compared with TTCTGAACAGTTCTAATCCATG, TTCTAATCCATGATCCTTCAGG is higher in sensor-assay potency score (higher = more potent): -1.47 for the first, -0.32 for the second.

Going from TAACTCCTCAATCTGCTCCTGG to TAGGACACACTTTTCTTGGAAA, the sensor-assay potency score (higher = more potent) falls from -0.332 to -0.902.

Compared with TTACCATGTAGGACACACTTTT, TTGTACTGAAAAACTCCCCTGG is higher in sensor-assay potency score (higher = more potent): -0.495 for the first, 0.595 for the second.

Going from TTTAACAAATCCTTTCCGCTGG to TATAGGTCTGATGTAACTCCTC, the sensor-assay potency score (higher = more potent) falls from -0.0523 to -0.267.

First: TATAGTTGTGACTTGGATCCAA
Second: TTTCTTGGAAACTGAAACCAGC
The sensor-assay potency score (higher = more potent) of the first is higher: 0.757 for the first, -0.444 for the second.

Compared with ATGAATTGGAAAATAGTCCTTA, TTGATCCAGCTGGATCTCCTGC is lower in sensor-assay potency score (higher = more potent): 0.9 for the first, -0.998 for the second.

Biological target: MON2
Test: as above
Details: shRNA

Going from AACATCTACAACTATTTGCAGG to AAAAACAACAGTAACAACTTGT, the sensor-assay potency score (higher = more potent) rises from -1.11 to 0.77.

First: TTGGACATCTCCTTTAACGGGT
Second: TATTTGACCAACAAATTCCTTA
The sensor-assay potency score (higher = more potent) of the first is lower: -0.305 for the first, -0.301 for the second.

Going from TAGTCGAAAACAAAGAACGATT to TAGTGTTGAAGATCCTTGCTAC, the sensor-assay potency score (higher = more potent) rises from -1.16 to 0.514.

Work on TAAACTAATATTGAGTTCTTGG yielded a sensor-assay potency score (higher = more potent) of -0.234.
